In assay [1] the target is High affinity nerve growth factor receptor (Homo sapiens) (UniProt P04629). As to conditions: at 1 µM.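 Also: each value is the mean percent inhibition of TRKA.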
The target in assay [2] is BDNF/NT-3 growth factors receptor (Homo sapiens) (UniProt Q16620). As to conditions: at 0.1 µM.
The target is the same in assay [3]. As to conditions: at 1 µM.
Assay [4] addresses NT-3 growth factor receptor (Homo sapiens) (UniProt Q16288). As to conditions: at 0.1 µM.
Assay [5] shares this target. The following applies: at 1 µM.
The target in assay [6] is T1, Tyrosine-protein kinase TXK (Homo sapiens) (UniProt P42681).
T1 sequence (whole entry): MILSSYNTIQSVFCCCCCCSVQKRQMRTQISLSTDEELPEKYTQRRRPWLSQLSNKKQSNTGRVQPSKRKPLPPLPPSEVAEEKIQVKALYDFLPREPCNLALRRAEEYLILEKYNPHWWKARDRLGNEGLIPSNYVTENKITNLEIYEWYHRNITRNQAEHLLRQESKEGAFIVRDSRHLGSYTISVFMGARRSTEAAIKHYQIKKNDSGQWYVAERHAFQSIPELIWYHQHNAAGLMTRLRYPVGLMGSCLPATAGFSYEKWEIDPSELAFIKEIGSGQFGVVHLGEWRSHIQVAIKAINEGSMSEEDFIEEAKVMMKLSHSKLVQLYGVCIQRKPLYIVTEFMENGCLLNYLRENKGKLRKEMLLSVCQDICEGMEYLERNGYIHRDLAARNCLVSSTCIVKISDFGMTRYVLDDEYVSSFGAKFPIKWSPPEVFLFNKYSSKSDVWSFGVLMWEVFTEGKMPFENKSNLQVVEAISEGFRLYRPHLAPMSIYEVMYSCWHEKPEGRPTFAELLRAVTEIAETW
As to conditions: at 0.1 µM.

In assay [7] the target is T1, Tyrosine-protein kinase TXK (Homo sapiens). As to conditions: at 1 µM.
Assay [8] has as its target Non-receptor tyrosine-protein kinase TYK2 (Homo sapiens) (UniProt P29597). The following applies: at 0.1 µM.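 Also: each value is a mean of the inhibition readings.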
Assay [9] concerns the target T2, Dual specificity protein kinase TTK (Homo sapiens) (UniProt P33981).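 Also: reported figures are mean TTK inhibition at 1 µM.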
T2 sequence (whole entry): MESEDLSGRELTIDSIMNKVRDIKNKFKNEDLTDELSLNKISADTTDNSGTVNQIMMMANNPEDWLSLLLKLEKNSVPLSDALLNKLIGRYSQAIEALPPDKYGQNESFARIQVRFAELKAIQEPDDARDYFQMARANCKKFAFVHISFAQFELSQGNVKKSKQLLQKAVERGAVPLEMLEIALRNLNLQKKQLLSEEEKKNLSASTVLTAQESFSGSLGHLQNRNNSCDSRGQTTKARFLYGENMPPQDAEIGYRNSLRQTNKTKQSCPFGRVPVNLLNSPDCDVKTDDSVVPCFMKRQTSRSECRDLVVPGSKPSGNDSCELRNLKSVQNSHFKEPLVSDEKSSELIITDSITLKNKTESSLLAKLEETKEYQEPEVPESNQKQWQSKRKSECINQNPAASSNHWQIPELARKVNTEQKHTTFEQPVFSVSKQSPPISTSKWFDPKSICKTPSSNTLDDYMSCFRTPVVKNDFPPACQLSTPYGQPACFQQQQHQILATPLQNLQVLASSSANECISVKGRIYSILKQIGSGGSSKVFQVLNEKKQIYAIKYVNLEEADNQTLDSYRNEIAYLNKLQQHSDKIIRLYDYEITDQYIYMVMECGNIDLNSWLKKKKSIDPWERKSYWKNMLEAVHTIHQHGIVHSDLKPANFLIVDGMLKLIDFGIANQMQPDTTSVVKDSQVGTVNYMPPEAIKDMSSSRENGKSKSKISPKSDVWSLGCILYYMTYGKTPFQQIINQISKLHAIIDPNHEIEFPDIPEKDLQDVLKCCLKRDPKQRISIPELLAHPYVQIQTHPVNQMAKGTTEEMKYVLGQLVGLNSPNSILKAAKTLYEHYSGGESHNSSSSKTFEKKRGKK
As to conditions: at 1 µM.

Assay [10] deals with T3, Aurora kinase A (Homo sapiens) (UniProt O14965).
T3 sequence (whole entry): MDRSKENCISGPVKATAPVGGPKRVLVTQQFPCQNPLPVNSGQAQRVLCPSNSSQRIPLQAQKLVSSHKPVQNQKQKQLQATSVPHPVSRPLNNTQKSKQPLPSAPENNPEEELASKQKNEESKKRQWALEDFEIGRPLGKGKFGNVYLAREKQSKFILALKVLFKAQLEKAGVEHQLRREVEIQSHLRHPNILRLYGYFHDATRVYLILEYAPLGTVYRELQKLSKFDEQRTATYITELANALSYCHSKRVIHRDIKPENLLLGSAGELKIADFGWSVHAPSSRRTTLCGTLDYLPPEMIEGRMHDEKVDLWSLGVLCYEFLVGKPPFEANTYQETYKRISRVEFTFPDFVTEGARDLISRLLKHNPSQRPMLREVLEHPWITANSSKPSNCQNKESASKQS
As to conditions: at 0.1 µM.

In assay [11] the target is T3, Aurora kinase A (Homo sapiens). As to conditions: at 1 µM.
Assay [12] deals with Aurora kinase B (Homo sapiens) (UniProt Q96GD4). The following applies: at 0.1 µM.
For assay [13] the target is unchanged. As to conditions: at 1 µM.
Assay [14] has as its target T4, Aurora kinase C (Homo sapiens) (UniProt Q9UQB9).
T4 sequence (whole entry): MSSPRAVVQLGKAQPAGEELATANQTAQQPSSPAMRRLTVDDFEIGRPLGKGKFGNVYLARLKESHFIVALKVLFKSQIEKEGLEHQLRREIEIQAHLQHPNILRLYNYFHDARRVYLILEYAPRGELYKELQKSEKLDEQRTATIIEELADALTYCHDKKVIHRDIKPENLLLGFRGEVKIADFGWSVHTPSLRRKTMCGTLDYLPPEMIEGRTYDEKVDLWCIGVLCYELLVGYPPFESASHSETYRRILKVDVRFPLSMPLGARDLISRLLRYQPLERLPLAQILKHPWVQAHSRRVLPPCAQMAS
As to conditions: at 0.1 µM.

For assay [15], the target named is T4, Aurora kinase C (Homo sapiens). The following applies: at 1 µM.
Assay [16] deals with Serine/threonine-protein kinase 10 (Homo sapiens) (UniProt O94804). As to conditions: at 0.1 µM.
For assay [17] the target is unchanged. As to conditions: at 1 µM.
For assay [18], the target named is T5, Mitogen-activated protein kinase kinase kinase kinase 2 (Homo sapiens) (UniProt Q12851).
T5 sequence (whole entry): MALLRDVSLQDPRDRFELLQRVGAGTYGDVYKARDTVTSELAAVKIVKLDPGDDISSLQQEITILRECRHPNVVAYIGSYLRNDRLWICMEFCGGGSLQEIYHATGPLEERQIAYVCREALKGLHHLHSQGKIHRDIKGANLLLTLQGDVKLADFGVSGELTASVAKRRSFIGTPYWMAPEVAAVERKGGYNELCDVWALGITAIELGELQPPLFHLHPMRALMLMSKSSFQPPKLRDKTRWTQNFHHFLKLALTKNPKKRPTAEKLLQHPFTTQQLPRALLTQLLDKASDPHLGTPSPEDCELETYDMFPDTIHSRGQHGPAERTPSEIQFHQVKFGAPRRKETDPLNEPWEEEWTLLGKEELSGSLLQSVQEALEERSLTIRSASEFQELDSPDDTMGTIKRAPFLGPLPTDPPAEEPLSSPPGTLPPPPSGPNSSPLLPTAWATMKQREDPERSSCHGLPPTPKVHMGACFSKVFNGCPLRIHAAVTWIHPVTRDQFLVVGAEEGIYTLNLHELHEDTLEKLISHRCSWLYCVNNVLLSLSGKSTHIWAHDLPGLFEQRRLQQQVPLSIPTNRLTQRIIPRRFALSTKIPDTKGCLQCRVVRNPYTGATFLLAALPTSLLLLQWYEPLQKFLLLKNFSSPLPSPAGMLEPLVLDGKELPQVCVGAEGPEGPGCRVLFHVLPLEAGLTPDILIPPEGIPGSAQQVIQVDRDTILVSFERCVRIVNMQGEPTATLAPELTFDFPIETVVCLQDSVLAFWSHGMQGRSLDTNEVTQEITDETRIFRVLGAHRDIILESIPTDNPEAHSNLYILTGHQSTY
The following applies: at 0.1 µM.

The target of assay [19] is T5, Mitogen-activated protein kinase kinase kinase kinase 2 (Homo sapiens). The following applies: at 1 µM.
The target of assay [20] is Mitogen-activated protein kinase kinase kinase kinase 4 (Homo sapiens) (UniProt O95819). As to conditions: at 0.1 µM.

Sequence of Non-receptor tyrosine-protein kinase TYK2 (Homo sapiens) (P29597 whole entry): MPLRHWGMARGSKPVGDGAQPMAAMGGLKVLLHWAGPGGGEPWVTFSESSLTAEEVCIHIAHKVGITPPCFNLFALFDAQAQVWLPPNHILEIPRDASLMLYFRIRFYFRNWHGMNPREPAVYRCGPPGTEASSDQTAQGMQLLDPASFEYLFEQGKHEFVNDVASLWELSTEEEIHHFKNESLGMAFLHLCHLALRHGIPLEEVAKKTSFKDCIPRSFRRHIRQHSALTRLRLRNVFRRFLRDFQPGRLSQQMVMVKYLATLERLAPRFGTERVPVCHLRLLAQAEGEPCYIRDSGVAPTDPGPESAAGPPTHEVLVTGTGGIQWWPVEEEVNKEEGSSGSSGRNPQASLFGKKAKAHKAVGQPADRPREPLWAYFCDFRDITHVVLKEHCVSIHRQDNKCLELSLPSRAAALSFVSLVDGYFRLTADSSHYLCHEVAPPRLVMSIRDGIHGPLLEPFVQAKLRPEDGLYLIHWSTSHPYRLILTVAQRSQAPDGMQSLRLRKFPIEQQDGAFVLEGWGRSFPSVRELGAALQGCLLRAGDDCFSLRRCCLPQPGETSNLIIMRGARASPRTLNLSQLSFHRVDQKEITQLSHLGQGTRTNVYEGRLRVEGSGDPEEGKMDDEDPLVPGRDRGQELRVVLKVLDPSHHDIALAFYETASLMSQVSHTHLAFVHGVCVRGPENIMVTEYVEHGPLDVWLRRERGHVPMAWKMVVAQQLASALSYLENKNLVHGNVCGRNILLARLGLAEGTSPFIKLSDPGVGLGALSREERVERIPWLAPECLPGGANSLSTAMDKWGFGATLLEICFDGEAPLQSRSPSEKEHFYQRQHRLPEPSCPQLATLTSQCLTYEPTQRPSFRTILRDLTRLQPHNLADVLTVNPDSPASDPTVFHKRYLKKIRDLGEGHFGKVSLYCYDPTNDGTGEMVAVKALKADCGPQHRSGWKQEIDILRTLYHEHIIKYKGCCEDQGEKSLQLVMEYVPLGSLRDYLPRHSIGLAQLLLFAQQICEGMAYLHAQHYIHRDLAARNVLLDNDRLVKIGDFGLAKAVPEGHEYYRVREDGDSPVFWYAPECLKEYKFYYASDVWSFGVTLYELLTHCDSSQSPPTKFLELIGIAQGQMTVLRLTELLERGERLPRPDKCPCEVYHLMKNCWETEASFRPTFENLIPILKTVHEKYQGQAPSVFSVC
Sequence of Serine/threonine-protein kinase 10 (Homo sapiens) (O94804 whole entry, looked up): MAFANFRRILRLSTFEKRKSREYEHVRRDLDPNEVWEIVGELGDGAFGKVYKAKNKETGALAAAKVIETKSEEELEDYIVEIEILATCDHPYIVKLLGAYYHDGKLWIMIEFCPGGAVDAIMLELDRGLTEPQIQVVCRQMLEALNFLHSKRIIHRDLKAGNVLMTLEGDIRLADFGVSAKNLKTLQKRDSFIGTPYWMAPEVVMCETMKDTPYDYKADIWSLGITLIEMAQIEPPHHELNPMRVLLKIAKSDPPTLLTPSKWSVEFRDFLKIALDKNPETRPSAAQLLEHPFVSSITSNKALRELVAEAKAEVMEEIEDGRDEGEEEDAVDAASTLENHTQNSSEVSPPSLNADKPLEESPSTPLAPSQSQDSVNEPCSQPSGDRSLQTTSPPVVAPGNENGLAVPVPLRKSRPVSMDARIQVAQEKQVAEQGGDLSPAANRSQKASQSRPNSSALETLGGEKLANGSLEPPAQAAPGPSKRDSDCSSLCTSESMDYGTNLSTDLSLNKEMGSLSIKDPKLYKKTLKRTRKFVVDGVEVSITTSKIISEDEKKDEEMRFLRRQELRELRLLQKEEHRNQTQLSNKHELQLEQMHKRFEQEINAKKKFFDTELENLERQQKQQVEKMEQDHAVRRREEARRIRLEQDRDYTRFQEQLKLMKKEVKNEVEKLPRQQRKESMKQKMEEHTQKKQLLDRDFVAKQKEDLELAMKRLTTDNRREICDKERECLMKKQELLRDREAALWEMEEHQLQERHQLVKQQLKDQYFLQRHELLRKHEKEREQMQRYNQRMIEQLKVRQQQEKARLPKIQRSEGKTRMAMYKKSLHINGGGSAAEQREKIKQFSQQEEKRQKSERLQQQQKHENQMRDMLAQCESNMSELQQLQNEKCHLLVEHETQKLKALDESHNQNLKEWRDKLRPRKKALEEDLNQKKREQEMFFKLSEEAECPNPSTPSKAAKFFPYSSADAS
Sequence of Aurora kinase B (Homo sapiens) (Q96GD4 whole entry): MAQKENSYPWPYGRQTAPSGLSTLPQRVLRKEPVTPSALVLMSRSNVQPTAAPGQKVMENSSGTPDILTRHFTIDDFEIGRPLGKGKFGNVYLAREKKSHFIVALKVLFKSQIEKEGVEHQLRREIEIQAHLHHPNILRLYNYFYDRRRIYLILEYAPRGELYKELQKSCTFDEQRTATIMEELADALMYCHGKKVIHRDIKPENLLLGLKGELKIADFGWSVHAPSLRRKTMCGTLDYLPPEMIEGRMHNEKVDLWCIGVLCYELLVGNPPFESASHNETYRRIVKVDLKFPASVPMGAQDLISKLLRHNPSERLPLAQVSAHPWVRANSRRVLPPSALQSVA
Sequence of NT-3 growth factor receptor (Homo sapiens) (Q16288 32-839 limits assumed): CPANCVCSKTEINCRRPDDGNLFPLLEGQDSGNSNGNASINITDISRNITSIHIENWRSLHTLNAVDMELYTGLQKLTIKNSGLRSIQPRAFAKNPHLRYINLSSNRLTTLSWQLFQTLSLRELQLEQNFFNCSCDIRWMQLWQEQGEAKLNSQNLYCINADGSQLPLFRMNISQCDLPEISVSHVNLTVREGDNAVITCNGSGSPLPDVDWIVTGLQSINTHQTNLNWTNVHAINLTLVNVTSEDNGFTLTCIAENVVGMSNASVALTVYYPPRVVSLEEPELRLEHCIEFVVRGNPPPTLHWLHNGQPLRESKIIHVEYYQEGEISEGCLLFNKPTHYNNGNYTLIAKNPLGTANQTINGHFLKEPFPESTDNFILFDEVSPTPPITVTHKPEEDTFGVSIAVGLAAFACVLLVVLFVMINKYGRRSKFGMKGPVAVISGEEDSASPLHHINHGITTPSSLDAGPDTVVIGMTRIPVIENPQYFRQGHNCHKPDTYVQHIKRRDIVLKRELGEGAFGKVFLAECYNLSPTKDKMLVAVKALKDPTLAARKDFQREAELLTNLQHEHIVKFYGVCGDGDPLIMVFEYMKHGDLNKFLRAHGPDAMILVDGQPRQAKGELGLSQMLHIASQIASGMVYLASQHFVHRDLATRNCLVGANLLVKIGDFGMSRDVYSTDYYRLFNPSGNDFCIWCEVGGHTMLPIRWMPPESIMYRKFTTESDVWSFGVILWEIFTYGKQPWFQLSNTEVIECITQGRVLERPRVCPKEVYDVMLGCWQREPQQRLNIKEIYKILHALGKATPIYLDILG
Sequence of BDNF/NT-3 growth factors receptor (Homo sapiens) (Q16620 32-822 limits assumed): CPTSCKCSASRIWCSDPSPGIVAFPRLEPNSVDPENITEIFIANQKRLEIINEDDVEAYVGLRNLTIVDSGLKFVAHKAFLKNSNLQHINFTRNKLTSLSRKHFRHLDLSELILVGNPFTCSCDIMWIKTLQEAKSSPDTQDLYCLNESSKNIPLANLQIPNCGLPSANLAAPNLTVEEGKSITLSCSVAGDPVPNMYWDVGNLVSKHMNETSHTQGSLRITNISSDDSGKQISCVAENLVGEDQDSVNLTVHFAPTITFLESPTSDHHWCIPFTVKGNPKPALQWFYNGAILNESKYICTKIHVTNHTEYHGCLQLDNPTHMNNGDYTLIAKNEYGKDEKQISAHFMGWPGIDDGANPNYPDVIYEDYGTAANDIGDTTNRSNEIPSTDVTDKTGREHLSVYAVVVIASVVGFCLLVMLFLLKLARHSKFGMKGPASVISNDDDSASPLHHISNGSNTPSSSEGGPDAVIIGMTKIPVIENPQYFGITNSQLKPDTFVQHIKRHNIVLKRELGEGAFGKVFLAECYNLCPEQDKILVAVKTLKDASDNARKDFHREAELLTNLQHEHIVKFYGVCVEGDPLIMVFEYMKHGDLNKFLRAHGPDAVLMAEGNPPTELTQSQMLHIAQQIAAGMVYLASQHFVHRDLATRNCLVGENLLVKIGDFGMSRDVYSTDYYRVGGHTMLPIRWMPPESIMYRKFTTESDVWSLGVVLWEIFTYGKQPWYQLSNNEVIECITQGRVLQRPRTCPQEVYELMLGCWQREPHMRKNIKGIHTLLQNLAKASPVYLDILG
Sequence of High affinity nerve growth factor receptor (Homo sapiens) (P04629 33-796 limits assumed): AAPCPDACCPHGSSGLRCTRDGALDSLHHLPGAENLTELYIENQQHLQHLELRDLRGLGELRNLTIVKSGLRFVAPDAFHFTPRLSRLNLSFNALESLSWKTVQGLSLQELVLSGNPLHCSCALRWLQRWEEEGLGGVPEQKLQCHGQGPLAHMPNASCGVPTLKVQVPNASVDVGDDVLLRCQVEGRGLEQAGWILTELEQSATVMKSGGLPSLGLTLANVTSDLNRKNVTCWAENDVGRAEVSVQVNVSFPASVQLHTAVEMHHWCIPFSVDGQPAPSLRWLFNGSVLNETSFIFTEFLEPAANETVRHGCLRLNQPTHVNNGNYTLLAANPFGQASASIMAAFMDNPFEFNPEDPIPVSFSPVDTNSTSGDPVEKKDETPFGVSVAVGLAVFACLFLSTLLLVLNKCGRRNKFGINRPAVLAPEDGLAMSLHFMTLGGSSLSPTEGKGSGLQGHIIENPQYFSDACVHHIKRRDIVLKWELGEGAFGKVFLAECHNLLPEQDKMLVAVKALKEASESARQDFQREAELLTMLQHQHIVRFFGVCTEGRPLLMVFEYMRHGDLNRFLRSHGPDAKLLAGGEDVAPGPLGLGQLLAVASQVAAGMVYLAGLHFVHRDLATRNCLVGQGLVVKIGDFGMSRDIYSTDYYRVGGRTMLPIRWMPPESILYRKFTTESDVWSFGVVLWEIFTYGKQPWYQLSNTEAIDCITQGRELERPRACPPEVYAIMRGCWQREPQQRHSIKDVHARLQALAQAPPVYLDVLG

As usually defined, the inhibition is the change of the read-out against control, counted positive when it falls. Turning to `FC(F)(F)CNc1nccc(-c2cnn3ncccc23)n1`, the inhibition was 2.2% in [1]; 0.64% in assay [2]; -0.08% in assay [3]; 0.73% in [4]; 0.22% in assay [5]; -0.11% in assay [6]. Besides, the inhibition in assay [7] was 1.8%; in assay [8], -4.86%; in [9] it was 8.83%; in assay [10], 2.68%; in assay [11], 1.83%; in assay [12] it was 1.65%. The inhibition was 4.22% in [13]; 0.63% in assay [14]; 2.77% in [15]; 2.56% in assay [16]; 6.33% in assay [17]; -0.83% in assay [18]. The inhibition in assay [19] turned out to be 1.5%; in [20], 1.9%.

As to `CCn1c(-c2nonc2N)nc2cncc(C(=O)NCCNC)c21`, the inhibition in assay [1] is 3.09%; in assay [2] it was 3.03%; in [3], 5.31%; in assay [4], 3.96%; in assay [5], 3.4%; in [6], -1.02%. The inhibition in assay [7] is 1.12%; in [8], -3.39%; in assay [9], 10.5%; in [10] it was 3.09%; in assay [11], 5.14%; in [12], 2.77%. Besides, the inhibition in [13] is 1.83%; in assay [14], 0.6%; in [15], 5.56%; in assay [16] it was 11.8%; in assay [17], 18%; in assay [18], 0.67%. Also, the inhibition in assay [19] was found to be 3.62%; in assay [20] it was 4.46%.

Regarding `c1cnn2ncc(-c3ccnc(NCCCN4CCOCC4)n3)c2c1`, the inhibition in [1] was 1.75%; in [2] it was 3.17%; in assay [3], 1.35%; in [4], 3.48%; in assay [5], 2.63%; in assay [6], 1.71%. Also, the inhibition is -0.63% in assay [7]; -5.16% in assay [8]; 8.22% in assay [9]; 2.65% in [10]; 8.82% in assay [11]; 2.38% in assay [12]. Moreover, the inhibition in assay [13] was 5.43%; in [14], -0.51%; in [15], 1.86%; in assay [16], 4.84%; in [17], 1.98%; in assay [18], -0.2%. Further, the values for the inhibition in assay [19] and in [20] were 1.94% and 4.7%, respectively.

As for `CNC(=O)c1sc(-n2cnc3cc(OC)c(OC)cc32)cc1OCc1ccccc1C(F)(F)F`, the inhibition turned out to be 4.9% in [1]; 1.8% in assay [2]; 4.02% in assay [3]; 3.06% in assay [4]; 6.32% in assay [5]; 5.54% in assay [6]. Further, the inhibition is 11.5% in assay [7]; -2.35% in [8]; 7.09% in assay [9]; 3.14% in assay [10]; 4.37% in assay [11]; 6.28% in [12]. The inhibition came to 16.6% in assay [13]; 5.07% in assay [14]; 20.8% in assay [15]; 10.4% in assay [16]; 31.6% in assay [17]; 3.26% in assay [18]. In addition, the results for the inhibition in assay [19] and in [20] were 7.14% and 8.53%, respectively.

`COc1cccc(-n2ncc3c(N/N=C/c4ccc(C(=O)NCCN(C)C)cc4)ncnc32)c1`: the inhibition in assay [1] was 12.1%; in assay [2] it was 5.53%; in [3] it was 26.5%; in assay [4], 3.96%; in assay [5], 20.7%; in [6], 7.49%. The inhibition in [7] is 29.4%; in assay [8] it was -5.03%; in [9], 11.6%; in assay [10], 8.37%; in [11], 62.7%; in assay [12], 7.23%. In addition, the inhibition in [13] stood at 38.6%; in assay [14], 5.58%; in assay [15] it was 57%; in assay [16], 23%; in [17], 61.2%; in assay [18], 3.89%. The values for the inhibition in [19] and in assay [20] were 21.8% and 31.3%, respectively.
